Cruzain noTriton: inhibitors of Trypanosoma cruzi cruzain without detergent | Potency, µM, inactives show max response, negative = inhibition, usual class: inhibitors | purified cruzain, Z-FR-AMC fluorescence, no detergent | hit rate 2.3% among 200,000 | P25779;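 further: plate controls were enzyme without inhibitor for no effect and buffer without enzyme for full effect; nearly all actives have a fitted effect of over 40% in size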
Target sequence (P25779 123-467 limits assumed): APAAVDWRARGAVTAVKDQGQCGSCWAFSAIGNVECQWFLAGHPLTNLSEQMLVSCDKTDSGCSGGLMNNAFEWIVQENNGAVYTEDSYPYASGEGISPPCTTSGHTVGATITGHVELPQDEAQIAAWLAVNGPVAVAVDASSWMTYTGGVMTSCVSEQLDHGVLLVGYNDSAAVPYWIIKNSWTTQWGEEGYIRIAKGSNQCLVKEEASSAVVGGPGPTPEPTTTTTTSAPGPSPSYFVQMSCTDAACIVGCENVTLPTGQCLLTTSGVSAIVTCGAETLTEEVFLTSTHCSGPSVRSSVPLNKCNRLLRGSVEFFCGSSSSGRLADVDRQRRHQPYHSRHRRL
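Purified cruzain at 1.5 nM, pre-incubated 15 min with compound at room temperature in 100 mM sodium acetate pH 5.5, 5 mM DTT, 0.00005% Triton X-100. Reaction started with 2 uM Z-FR-AMC; AMC fluorescence increase over 60 s gives rate.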
Giardia FBPA inh-1: blocks Giardia fructose-bisphosphate aldolase activity. A8B2U2. purified Giardia FBPA. Potency, µM (series often up to 59.6 µM), without a hit: at the top dose activity, negative = inhibition, usual class: inhibitors. hit rate 0.71% among 290,000; further: nearly all actives have a fitted effect of over 55% in size
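Giardia FBPA (40 nM reagent) was preincubated 10 min at RT with compound (up to 57.5 uM final), then substrate plus GAPDH/TPI/NAD/arsenate coupling system with diaphorase/resazurin was added; resorufin fluorescence (525/598 nm) was read after 20 min.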
Cruzain inh Det: inhibitors of Trypanosoma cruzi cruzain with detergent. P25779. purified cruzain, Z-FR-AMC fluorescence, 0.01% Triton. Potency, µM, inactives show max response, negative = inhibition, most hits filed as inhibitors. hit rate 0.43% among 200,000;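 further: plate controls were neutral wells for no effect and buffer without enzyme for full effect; nearly all actives have a fitted effect of over 40% in size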
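Steps: dispense cruzain (1.5 nM final) in acetate buffer pH 5.5 with DTT and 0.01% Triton X-100; pin-transfer compounds; incubate 15 min RT; add Z-FR-AMC (2 uM final); read fluorescence every 30 s, using the 60 s intensity change.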
Giardia growth: Giardia lamblia growth inhibition. shares compounds with Giardia FBPA inh-1. hit rate 5% among 1,500. Potency, µM (titrated, usually from 57.5 µM), inactives show at the top dose activity change, negative = inhibition, hits mostly inhibitors. Giardia lamblia trophozoite growth inhibition;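 further: trophozoites exposed to compound for 48 h at 37 °C; nearly all actives have a fitted effect of over 70% in size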
Mammal cell tox: mammalian cytotoxicity of Giardia aldolase inhibitor hits. Potency, µM (highest dose often 57.5 µM), for the others: at the top dose viability change, negative = toxicity, actives largely listed as inhibitors. shares compounds with Giardia FBPA inh-1. hit rate 4% among 1,500. mammalian cell viability counter-screen, qHTS;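 further: Chinese hamster ovary cells used as mammalian cytotoxicity surrogate; viability measured as cellular ATP by luminescence; compound exposure lasted 48 h before reading; nearly all actives have a fitted effect of over 60% in size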
Giardia FBPA inh-2: confirmation of Giardia fructose-bisphosphate aldolase inhibitors; purified Giardia aldolase enzyme activity, qHTS; shares compounds with Giardia FBPA inh-1; hit rate 5% among 1,500; AID 2787; Potency, µM (highest dose often 57.5 µM), without a hit: top-dose activity change, negative = inhibition, most hits filed as inhibitors; further: nearly all actives have a fitted effect of over 45% in size
Rabbit FBPA inh: blocks rabbit muscle aldolase in Giardia aldolase selectivity test. shares compounds with Giardia FBPA inh-1. Rabbit muscle FBPA enzyme inhibition, selectivity counter-screen. Potency, µM (top dose mostly 57.5 µM), for inactives: top-dose activity, negative = inhibition, hits mostly inhibitors. hit rate 4% among 1,500. AID 2794; further: nearly all actives have a fitted effect of over 60% in size
GAPDH coupling: counter-screen for Giardia aldolase inhibitors: GAPDH coupling enzyme. shares compounds with Giardia FBPA inh-1. GAPDH coupling enzyme counterscreen, biochemical, qHTS. Potency, µM (doses to about 57.5 µM), inactives show top-dose activity change, negative = inhibition, usual class: inhibitors. hit rate 6% among 1,500. AID 2795; further: nearly all actives have a fitted effect of over 55% in size
Numbers without * were called inactive; u = inconclusive; x = not tested or not shown; [ ] = dose if it differs, or a comment. Many of the other results were omitted from the sample, so hits are more common in it than they were. The call rests on the fitted dose curve; in most records, active means well fitted curve in the direction sought with a large enough effect; inconclusive means small, poorly fitted or top-dose-only effect, or another doubt; inactive means no such curve, though single readings can be large; an effect the other way counts as inactive or inconclusive. Unless noted, on the % scale 0 is the no-effect control and ±100 the full control effect; potency means the concentration at half of the fitted maximal effect.

SMILES | Cruzain noTriton | Giardia FBPA inh-1 | Cruzain inh Det | Giardia growth | Mammal cell tox | Giardia FBPA inh-2 | Rabbit FBPA inh | GAPDH coupling
CCOP(=S)(OCC)Oc1ccc([N+](=O)[O-])cc1 | 2% | x | -8% | x | x | x | x | x
COC(=O)c1cc(-c2ccc(Br)cc2)on1 | -14% | 9% | 1% | x | x | x | x | x
CC(C)N(C)C | -9% | x | 5% | x | x | x | x | x
COCCCNc1nc2c(-c3ccc(C)cc3)nnn2c2ccccc12 | x | -4% | x | x | x | x | x | x
NNc1n[nH]c(=S)n1N | x | 1.8µM* | x | 20%[38.3 µM] | -4% | 16µM* | 18µM* | 18µM*
Cc1cc(C)cc(NC(=O)CSc2nc3c([nH]c4ccccc43)c(=O)n2-c2ccc(F)cc2)c1 | u | x | 2% | x | x | x | x | x
Cn1cnc([N+](=O)[O-])c1Sc1ncccc1N | -9% | 18µM* | 3% | 27% | 3% | 1% | 6% | -18%
Cc1ccccc1-n1c(-c2ccc(=O)[nH]n2)n[nH]c1=S | x | 6.3µM* | x | 16% | -2% | 0% | 11% | -4%
Cc1ccc(S(=O)(=O)N2CCOCC2)cc1NC(=O)CNCc1cccnc1 | x | 16µM* | x | -8%[10.4 µM] | -1% | -1% | 6% | 7%
CC(=O)N1CCN(CC(=O)Nc2cc(S(=O)(=O)N3CCOCC3)ccc2C)CC1 | x | 0% | x | x | x | x | x | x
CC1(C)C(=O)NC2=C1C(=O)C(=O)c1ccccc12 | u | 0.16µM* | -30% | 16µM* | 20µM* | 1.1µM* | 0.89µM* | 1.3µM*
COc1ccc(NC(=S)c2ccc(N(C)C)cc2)cc1 | 8% | 1% | -4% | x | x | x | x | x
O=C1c2cccc3cccc(c23)C(=O)N1OS(=O)(=O)c1ccccc1 | 0% | 0% | -13% | x | x | x | x | x
O=C1CC(=O)N(CCc2ccccc2)C(=O)N1CCc1ccccc1 | 5% | -1% | -9% | x | x | x | x | x
COc1cc(CN(C(=O)c2ccc(C)cc2)c2ccccn2)cc(OC)c1OC | 9% | x | -3% | x | x | x | x | x
COc1ccc([C@@H](Nc2ccccn2)c2cc(C(C)(C)C)cc(C(C)(C)C)c2O)cc1 | 2% | x | -5% | x | x | x | x | x
COc1ccc(CCNCc2ccc(OC)c(OC)c2OC)cc1 | u | -25% | 5% | x | x | x | x | x
C=CCn1c(COc2cccc3ccc(C)nc23)nnc1SCC(=O)O | -2% | 14µM* | -3% | -19% | 9% | -6% | 4% | 2%
O=C(NC(=S)Nc1cccnc1Cl)c1ccc(F)cc1 | x | 14µM* | x | u | 12% | 5% | 0% | 12%
Cc1ccccc1CSc1cn(CC(=O)N2CCCCCC2)c2ccccc12 | -8% | x | -8% | x | x | x | x | x
CN(C)c1ccc(-c2nc(-c3ccncc3)no2)cc1[N+](=O)[O-] | -6% | x | -2% | x | x | x | x | x
CCc1ccc(Nc2n[n+](-c3ccccc3)c(-c3ccc(N(CC)CC)cc3)s2)cc1 | x | 25µM* | x | 4% | u | 4% | 5% | 6%
Cc1ccc(C)cc1 | -5% | x | 4% | x | x | x | x | x
COCCOC(=O)c1c(N)n(Cc2ccc(OC)cc2)c2nc3ccccc3nc12 | u | -18% | -6% | x | x | x | x | x
O=C(NC(=S)Nc1ccccc1N1CCCC1)c1ccc(F)cc1 | x | -17% | x | x | x | x | x | x
CCOC(=O)Cc1ccc(NC(=O)N2CC(C)Oc3ccc(Cl)cc32)cc1 (stereo not drawn) | 11% | x | -2% | x | x | x | x | x
C=CC1=C2C=C(C3CC3)N(Cc3ccc4c(c3)OCO4)C=C2C(=O)C(C)(OC(=O)c2ccco2)C1=O (stereo not drawn) | x | -26%[12.9 µM] | x | x | x | x | x | x
O=C(COc1ccc(Cl)cc1)N1CCN(Cc2ccc([N+](=O)[O-])cc2)CC1 | x | 22µM* | x | -8%[10.4 µM] | -5% | -2% | 2% | 8%

Assay outcomes (PubChem BioAssay)
